# Source: the antibiotic and cytotoxicity screens of Wong et al. (2023)
# Out of some 39,000 compounds screened, about 3,300 (8.5%) were called active. Shown is part of a subset that was picked to be rich in actives.
# Tested on: HepG2
# Assay: cytotoxicity call (relative viability < 0.9)
# Settings: 10 µM
row,Compound,cytotoxicity call
1,CCCNC(=O)Nc1ccc2c(c1)OC[C@H](C)N(Cc1ccc(-c3ccccn3)cc1)C[C@H](C)[C@H](OC)CN(C)C2=O,inactive
2,C[C@H](C(=O)N(C)C[C@H]1OCc2ccccc2-c2c(n(C)c3ccccc23)C(=O)N([C@@H](C)CO)C[C@H]1C)c1ccccc1,inactive
3,C[C@H]1CN([C@@H](C)CO)C(=O)c2cc(C#CCc3ccccc3)cnc2O[C@@H]1CN(C)C(=O)C1CCOCC1,inactive
4,COc1ccccc1S(=O)(=O)N[C@H]1CC[C@H](CCNC(=O)C2CC2)O[C@@H]1CO,inactive
5,C[C@@H]1CN([C@H](C)CO)C(=O)c2cc(NC(=O)Nc3cccc4ccccc34)ccc2O[C@H]1CN(C)Cc1ccc(C(=O)Nc2ccccc2N)cc1,inactive
6,C[C@H]1CN([C@@H](C)CO)C(=O)Cc2cc(NC(=O)NC3CCCCC3)ccc2O[C@@H]1CN(C)Cc1ccc(C(=O)Nc2ccccc2N)cc1,inactive
7,C[C@H]1CCCCO[C@H](CN(C)Cc2ccc(Cl)c(Cl)c2)[C@@H](C)CN([C@@H](C)CO)C(=O)c2cc(NC(=O)Nc3ccc(F)cc3)ccc2O1,active
8,CCOC(=O)C(C)(C)Oc1ccc(Cl)cc1,inactive
9,C[C@@H]1CN([C@H](C)CO)C(=O)Cc2cc(NC(=O)NC3CCCCC3)ccc2O[C@H]1CN(C)Cc1ccc(C(=O)Nc2ccccc2N)cc1,inactive
10,C[C@H]1CN([C@@H](C)CO)C(=O)Cc2cc(NC(=O)Nc3ccc(C(F)(F)F)cc3)ccc2O[C@H]1CN(C)Cc1ccc(C(=O)O)cc1,inactive
11,O=C(C[C@H]1CC[C@H]2[C@@H](COC[C@@H](O)CN2C(=O)Nc2ccc(Cl)cc2)O1)NCCc1ccncc1,active
12,C[C@@H]1CN([C@H](C)CO)C(=O)Cc2cc(NC(=O)Nc3ccc(C(F)(F)F)cc3)ccc2O[C@H]1CN(C)Cc1ccc(Oc2ccccc2)cc1,inactive
13,C[C@H]1CCCCO[C@@H](CN(C)C(=O)Nc2ccc(C(F)(F)F)cc2)[C@@H](C)CN([C@@H](C)CO)C(=O)c2cc(NS(=O)(=O)c3ccc(F)cc3)ccc2O1,inactive
14,C[C@H](O)C#Cc1cnc2c(c1)C(=O)N([C@@H](C)CO)C[C@H](C)[C@H](CN(C)C(=O)Nc1ccc(C(F)(F)F)cc1)O2,inactive
15,C[C@H](CO)N1C[C@H](C)[C@H](CN(C)C(=O)Nc2ccc(C(F)(F)F)cc2)OCCCC[C@H](C)Oc2ccc(NS(=O)(=O)c3ccc(Cl)cc3)cc2C1=O,active
16,COc1ccc(S(=O)(=O)Nc2ccc3c(c2)CC(=O)N([C@@H](C)CO)C[C@@H](C)[C@@H](CN(C)CC2CC2)O3)cc1,inactive
17,CN1CCN(c2ccc(OC(F)(F)F)c(Nc3ncc4c(n3)-c3c(c(C(N)=O)nn3CCO)CC4)c2)CC1,active
18,C[C@@H]1CCCCO[C@H](CN(C)Cc2ccc3c(c2)OCO3)[C@H](C)CN([C@H](C)CO)C(=O)c2cc(NS(=O)(=O)c3ccccc3)ccc2O1,inactive
19,COc1ccc(CN(C)C[C@H]2OCCCC[C@@H](C)Oc3ccc(NS(=O)(=O)c4ccc(C)cc4)cc3C(=O)N([C@H](C)CO)C[C@H]2C)cc1,inactive
20,COc1ccc(S(=O)(=O)Nc2ccc3c(c2)CC(=O)N([C@H](C)CO)C[C@@H](C)[C@@H](CN(C)C(=O)Nc2c(C)noc2C)O3)cc1,inactive
21,CN1C[C@@H]2CN(C(=O)[C@H]3CCOC3)C[C@H]2C1=O,inactive
22,Cc1ccc(S(=O)(=O)N(C)C[C@H]2OCCCC[C@@H](C)Oc3ccc(NS(=O)(=O)c4ccc(F)cc4)cc3C(=O)N([C@H](C)CO)C[C@H]2C)cc1,inactive
23,C[C@H](CO)N1C[C@H](C)[C@H](CN(C)Cc2ccc(C(=O)Nc3ccccc3N)cc2)Oc2ccc(NC(=O)Nc3ccccc3)cc2C1=O,inactive
24,COc1ccc(NC(=O)Nc2cccc3c2O[C@@H](CN(C)Cc2ccc(C(=O)Nc4ccccc4N)cc2)[C@H](C)CN([C@H](C)CO)C3=O)cc1,inactive
25,COCCOC(=O)N1C(=O)[C@@]2(c3cc(C#CC4(O)CCCCCC4)ccc31)[C@H](C(=O)NC[C@H](O)c1ccccc1)[C@H]1C(=O)O[C@H](c3ccccc3)[C@H](c3ccccc3)N1[C@@H]2c1ccc(OCCO)cc1,inactive

row,Compound,cytotoxicity call
1,C[C@H](CO)N1C[C@H](C)[C@H](CN(C)Cc2ccc(F)cc2)Oc2cc(C#CC3CC3)ccc2S1(=O)=O,inactive
2,C[C@H]1CN([C@@H](C)CO)C(=O)c2cc(C#CCc3ccccc3)cnc2O[C@H]1CN(C)C(=O)C1CCOCC1,inactive
3,CC(C)CC#Cc1ccc2c(c1)O[C@@H](CN(C)S(=O)(=O)c1cccc(F)c1)[C@H](C)CN([C@H](C)CO)S2(=O)=O,inactive
4,CC(C)=CCC/C(C)=C/CO,inactive
5,C[C@@H]1CCCCO[C@@H](CN(C)Cc2ccccc2)[C@H](C)CN([C@@H](C)CO)C(=O)c2cc(NC(=O)CCC(F)(F)F)ccc2O1,inactive
6,C[C@@H]1CCCCO[C@H](CN(C)C(=O)C2CCCCC2)[C@@H](C)CN([C@H](C)CO)C(=O)c2cc(NC(=O)c3ccccc3)ccc2O1,inactive
7,Cc1ccc(NC(=O)[C@@H]2[C@@H]3CC/C=C\CC/C=C/CC[C@@H]32)cc1C,inactive
8,C[C@@H]1CCCCO[C@H](CN(C)C(=O)NC2CCCCC2)[C@H](C)CN([C@@H](C)CO)C(=O)c2cc(NS(=O)(=O)c3ccc(Cl)cc3)ccc2O1,inactive
9,Cc1ccc(C(=O)CCNc2ccc3c(c2)oc2ccccc23)o1,inactive
10,Cc1ccccc1S(=O)(=O)N1C[C@@H](O)COC[C@@H]2O[C@H](CC(=O)NCCc3ccncc3)CC[C@H]21,inactive
11,C[C@@H]1CN([C@H](C)CO)C(=O)Cc2cc(NC(=O)C3CC3)ccc2O[C@@H]1CN(C)Cc1ccc(Oc2ccccc2)cc1,active
12,C[C@@H]1CN([C@@H](C)CO)C(=O)c2cc(NC(=O)Cn3cnnn3)ccc2O[C@@H]1CN(C)S(C)(=O)=O,inactive
13,C[C@H]1CCCCO[C@H](CN(C)C(=O)Nc2ccc3c(c2)OCO3)[C@@H](C)CN([C@@H](C)CO)C(=O)c2cc(NS(=O)(=O)c3ccc(Cl)cc3)ccc2O1,active
14,CC(=O)O[C@@H]1[C@H](OC(C)=O)N(C)C(=O)N1C,inactive
15,C[C@H]1CN([C@@H](C)CO)C(=O)c2cccc(NS(=O)(=O)c3ccc(Cl)cc3)c2O[C@H]1CN(C)Cc1ccc(Cl)c(Cl)c1,inactive
16,C[C@@H]1CN([C@H](C)CO)C(=O)c2cc(NC(=O)Cc3ccccc3)ccc2O[C@@H](C)CCCCO[C@@H]1CN(C)S(=O)(=O)c1ccc(Cl)cc1,inactive
17,C[C@H](CO)N1C[C@H](C)[C@@H](CN(C)Cc2ccc(C(F)(F)F)cc2)Oc2ccc(NS(=O)(=O)c3ccc(Cl)cc3)cc2CC1=O,inactive
18,Cc1ccc(NC(=O)N(C)C[C@@H]2OCCCC[C@H](C)Oc3ccc(NC(=O)C4CCCCC4)cc3C(=O)N([C@H](C)CO)C[C@@H]2C)cc1,inactive
19,C[C@@H]1CN([C@@H](C)CO)C(=O)Cc2cc(NC(=O)NC3CCCCC3)ccc2O[C@H]1CN(C)Cc1ccc(C(F)(F)F)cc1,inactive
20,C[C@@H]1CCCCO[C@@H](CN(C)Cc2ccncc2)[C@H](C)CN([C@H](C)CO)C(=O)c2cc(NC(=O)C3CCCCC3)ccc2O1,inactive
21,C[C@H](CO)N1C[C@H](C)[C@@H](CN(C)Cc2ccc(-c3ccccc3)cc2)Oc2ccc(NC(=O)c3ccncc3)cc2C1=O,inactive
22,C[C@@H]1CN([C@H](C)CO)C(=O)c2cc(NC(=O)CCC(F)(F)F)ccc2O[C@H]1CN(C)Cc1ccc(Oc2ccccc2)cc1,inactive
23,Cc1ccc(S(=O)(=O)N(C)C[C@@H]2OCCCC[C@@H](C)Oc3ccc(NC(=O)Nc4ccc(F)cc4)cc3C(=O)N([C@H](C)CO)C[C@@H]2C)cc1,inactive
24,Cc1noc(C)c1NC(=O)Nc1cccc2c1O[C@H](CN(C)Cc1ccc(C(F)(F)F)cc1)[C@@H](C)CN([C@H](C)CO)C2=O,inactive
25,COc1ccc(CN(C)C[C@H]2Oc3c(NC(=O)CCCCCC(=O)Nc4ccccc4N)cccc3C(=O)N([C@@H](C)CO)C[C@@H]2C)cc1,active

row,Compound,cytotoxicity call
1,O=C(O)c1csc2c1CCCCC2,inactive
2,O=C1N[C@@H]2[C@@H](O)[C@@H](O)[C@H](O)[C@@H](CO)N2C1=O,inactive
3,CCS(=O)(=O)N1CC[C@]2(CC1)CN(Cc1ccc3c(c1)OCO3)[C@H](CO)c1c2c2ccc(cc2n1C)OC,inactive
4,O=C1NCCc2c(O)cccc21,inactive
5,COc1ccc(S(=O)(=O)Nc2ccc3c(c2)C(=O)N(C)C[C@@H](OC)[C@H](C)CN(C(=O)NC(C)C)[C@H](C)CO3)cc1,inactive
6,Cc1c(Cl)cccc1Nc1ccccc1C(=O)O,inactive
7,O=C(N[C@@H]1CC[C@H](CCNS(=O)(=O)c2ccc(F)cc2)O[C@H]1CO)C1CC1,inactive
8,C[C@H]1CN([C@@H](C)CO)C(=O)Cc2cc(NC(=O)Nc3ccccc3)ccc2O[C@H]1CN(C)Cc1ccc(C(F)(F)F)cc1,active
9,CCC(C(C)O)n1ncn(-c2ccc(N3CCN(c4ccc(OCC5COC(Cn6cncn6)(c6ccc(F)cc6F)C5)cc4)CC3)cc2)c1=O (stereo not drawn),active
10,COc1cccc(NC(=O)N(C)C[C@@H]2Oc3cc(C#Cc4ccncc4)ccc3S(=O)(=O)N([C@@H](C)CO)C[C@@H]2C)c1,active
11,COc1ccc2cc1Oc1ccc(cc1)C[C@H]1c3c(cc4c(c3Oc3cc5c(cc3OC)CCN(C)[C@@H]5C2)OCO4)CCN1C,inactive
12,C[C@H](CO)N1C[C@H](C)[C@H](CN(C)Cc2ccc(C(F)(F)F)cc2)Oc2c(NC(=O)NC3CCCCC3)cccc2C1=O,inactive
13,CC(=O)N(C)C[C@@H]1Oc2cc(C#CCN(C)C)ccc2S(=O)(=O)N([C@@H](C)CO)C[C@H]1C,inactive
14,C[C@@H]1CN([C@@H](C)CO)S(=O)(=O)c2ccc(C#C[C@@H](C)O)cc2O[C@H]1CN(C)C(=O)Nc1ccccc1,inactive
15,COc1ccc(NC(=O)Nc2ccc3c(c2)C(=O)N([C@H](C)CO)C[C@@H](C)[C@H](CN(C)S(=O)(=O)c2ccc(C)cc2)OCCCC[C@@H](C)O3)cc1,inactive
16,C[C@H]1CN([C@@H](C)CO)C(=O)c2cc(NC(=O)Cc3cn(C)c4ccccc34)ccc2O[C@@H]1CN(C)Cc1ccc(-c2ccccc2)cc1,active
17,C[C@H](CO)N1C[C@H](C)[C@@H](CN(C)Cc2ccc(Cl)c(Cl)c2)Oc2ccc(NC(=O)Nc3ccc(C(F)(F)F)cc3)cc2CC1=O,active
18,COc1cccc(NC(=O)N[C@@H]2C=C[C@H](CC(=O)N3CCN(C)CC3)O[C@H]2CO)c1,inactive
19,C[C@H](CO)N1C[C@H](C)[C@H](CN(C)S(C)(=O)=O)Oc2ncc(Br)cc2C1=O,inactive
20,C[C@H]1CN([C@@H](C)CO)C(=O)c2cc(NC(=O)Nc3ccc(C(F)(F)F)cc3)ccc2O[C@@H]1CN(C)Cc1ccc(Cl)c(Cl)c1,inactive
21,O=C(C[C@@H]1CC[C@@H](NC(=O)CN2CCOCC2)[C@H](CO)O1)NCCc1ccccc1,inactive
22,C[C@@H]1CN([C@H](C)CO)S(=O)(=O)c2ccc(C#CC3(O)CCCC3)cc2O[C@@H]1CN(C)C(=O)c1cccnc1,inactive
23,NC(=O)CSCC(=O)Nc1ccccc1F,inactive
